The text below walks through data of article PMC4081100, “A DNA-binding-site landscape and regulatory network analysis for NAC transcription factors in Arabidopsis thaliana”.

The target of the assay is GST-WRKY1(266-371) (Arabidopsis thaliana, UniProt Q9SI37 266-371). The assay can be described thus: universal protein binding microarray (PBM); transcription factors of Arabidopsis thaliana; high values mean tight binding. The conditions noted are these: protein: recombinant; tags: GST; dsDNA, one strand shown. The procedure, abridged: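 GST-tagged proteins (NAC-domain, full-length or DNA-binding-domain) were induced in cells, with zinc acetate supplied for zinc-finger proteins, then purified on glutathione–Sepharose 4B. Each was tested in duplicate at 200 to 500 nM final on custom all-10-mer Agilent 4 × 180K arrays rendered double-stranded by primer extension. The binding value is the normalised enrichment score (E-score) across gapped and ungapped 8-mers.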
GST-WRKY1(266-371), sequence (Q9SI37 266-371): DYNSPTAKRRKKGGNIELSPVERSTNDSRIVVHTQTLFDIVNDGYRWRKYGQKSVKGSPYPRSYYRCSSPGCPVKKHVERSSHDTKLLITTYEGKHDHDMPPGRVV
Turning to GGCGGTCA, the binding signal came out at 0.428 E-score. Take CTCTGACC: the binding signal worked out at 0.458 E-score. For the sequence AGCGGTCA, the binding signal is 0.422 E-score. For GCTGACTA the value was 0.417 E-score; for CCAGGTCA, 0.408 E-score.

For TCGGGTCA, the binding signal was determined as 0.434 E-score. Under GTCGGTCA stands 0.45 E-score; under GGGTCAGA, 0.432 E-score. For the sequence AGTGGTCA, the binding signal is 0.436 E-score. Under GAGTCAGC stands 0.418 E-score; under CTTGGTCA, 0.429 E-score. Under AAGACCAG stands 0.427 E-score; under CGGGTCAA, 0.487 E-score.

With GTCAAGGA, the binding signal was 0.455 E-score. Under CTATGACC stands 0.412 E-score; under AGTCAGCC, 0.415 E-score. For GCCTTGAC the value was 0.457 E-score; for CGGTTGAC, 0.475 E-score; for CCCGGTCA, 0.445 E-score. For GAGGTCAA the value was 0.485 E-score; for GGGGGTCA, 0.423 E-score. Take TGACCGCA: the binding signal is 0.429 E-score. In the case of CGATGACC, the binding signal is 0.414 E-score. Under GACCAGTC stands 0.406 E-score; under GCTCTGAC, 0.403 E-score; under TCTGACCA, 0.456 E-score.

Turning to ATCGGTCA, the binding signal was 0.451 E-score. Under CCGCTGAC stands 0.414 E-score.

For the sequence GGTCAGCA, the binding signal was 0.456 E-score.

Consider CGGGTCAG, for which the binding signal amounted to 0.408 E-score. For GGCTGACC the value was 0.431 E-score; for CGGTCCAC, 0.434 E-score; for CCGAGTCA, 0.409 E-score. Under CTGACCTA stands 0.413 E-score; under ACAGGTCA, 0.443 E-score; under GTCAGACA, 0.41 E-score. Under CAAGACCG stands 0.405 E-score; under ATGAGTCA, 0.427 E-score.
